A number with no mark means an inactive call. The rule behind the calls is not given here.

The assay deals with Pantothenate synthetase (Mycobacterium tuberculosis (strain ATCC 25618 / H37Rv)) (UniProt P9WIL5). Nature of the assay: Recombinant Mtb pantothenate synthetase (PanC) inhibitors, coupled enzyme, confirmatory (AID 375).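 Note: 0% = full reaction with vehicle and 100% = no enzyme background.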 The conditions noted are these: coupled enzyme assay; at 10 µM, active compounds read high.
Sequence of Pantothenate synthetase (Mycobacterium tuberculosis (strain ATCC 25618 / H37Rv)) (P9WIL5 whole entry, looked up): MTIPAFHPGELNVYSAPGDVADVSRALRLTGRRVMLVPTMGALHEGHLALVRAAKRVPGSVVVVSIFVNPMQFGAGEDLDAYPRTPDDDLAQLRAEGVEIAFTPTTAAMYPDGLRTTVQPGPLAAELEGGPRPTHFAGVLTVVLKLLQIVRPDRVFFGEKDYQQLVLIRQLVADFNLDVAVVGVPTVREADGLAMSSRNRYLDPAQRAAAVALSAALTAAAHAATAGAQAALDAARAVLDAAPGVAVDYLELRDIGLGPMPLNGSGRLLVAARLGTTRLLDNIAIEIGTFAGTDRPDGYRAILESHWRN
The term inhibition denotes how much of the control response was suppressed. For the compound `Cc1cc(C)n2nc(SCc3nc4ccccc4[nH]3)nc2n1`, the inhibition was 6%.
As for `O=C(CSc1ncn[nH]1)NC1CC2CCC1C2` (configuration not stated), the figure is 0%; as for `O=C(Nc1ccc(S(=O)(=O)N2CCc3ccccc32)cc1)c1ccc2c(c1)OCO2`, 0%.
Under `CCn1cc(C(=O)OCc2ccc(F)cc2)c(=O)c2ccc(C)nc21` stands 5%; under `O=C1CC(N2CCN(c3ccc(Cl)c(Cl)c3)CC2)C(=O)N1` (configuration not stated), 0%; under `CC(C)Cc1nnc(NS(=O)(=O)c2ccc(Cl)cc2)s1`, 0%.
Under `CC1CCN(c2nc3c(c(=O)[nH]c(=O)n3C)n2CCSc2ncccn2)CC1` stands 0%.
Take `CCOC(=O)CN1CC23C=CC(O2)C(C(=O)Nc2ccc(C(C)=O)cc2)C3C1=O` (configuration not stated): the inhibition is 6%.
Under `COC(=O)CN(c1nc(C)c(Cl)c(OC)n1)S(=O)(=O)c1ccc(C)cc1` stands 0%.
Under `O=C(CSc1nccn1Cc1ccccc1)Nc1nccs1` stands 0%; under `CC(=O)OCCNc1cc(N2CCN(C)CC2)c2noc3c2c1C(=O)c1ccccc1-3`, 0%.
Take `COc1cc(-c2nnc(SCc3c(F)cccc3Cl)o2)cc(OC)c1OC`: the inhibition was 0%.
Under `COc1ccc(NC(=O)CN(c2ccc(C)cc2)S(C)(=O)=O)c(OC)c1` stands 4%; under `CCOc1ccccc1C(=O)Nc1cc(=O)n(C)c(=O)n1C`, 10%.
Consider `Cc1cccc(-n2ncc3c(NCCCO)ncnc32)c1`, for which the inhibition is 2%.
As for `Cn1nc(-c2ccc(C(=O)N3CCN(c4ccccc4)CC3)cc2)c2ccccc2c1=O`, the inhibition is 0%.
As for `COCc1cc(C)c2c(N)c(C#N)sc2n1`, the figure is 1%.

The values are drawn from PubChem BioAssay.
